{"source": "PubChem BioAssay (NCATS)", "note": "Activity calls are given as the source filed them. Calls follow the shape of the full dose curve."}
{"details": "Ebola virus entry cell assay, ratio channel"}
{"smiles": "C[C@@H](NCCCc1cccc(C(F)(F)F)c1)c1cccc2ccccc12", "AC50": "12.6 µM (active)"}
{"smiles": "COC1=CC(=O)C[C@@H](C)[C@]12Oc1c(Cl)c(OC)cc(OC)c1C2=O", "outcome": "inactive"}
{"smiles": "COC(=O)Nc1nc2ccc(C(=O)c3ccccc3)cc2[nH]1", "AC50": "5.62 µM (active)"}
{"smiles": "CC(=O)Oc1ccccc1C(=O)Nc1ncc([N+](=O)[O-])s1", "outcome": "inactive"}
{"smiles": "N[C@@H](C(=O)N[C@@H]1C(=O)N2C(C(=O)O)=C(Cl)CS[C@H]12)c1ccccc1", "outcome": "inactive"}
{"smiles": "COC(=O)CCc1ccc(OCC(O)CNC(C)C)cc1", "note": "(centres undefined)", "outcome": "inactive"}
{"smiles": "CCCNCC(O)COc1ccccc1C(=O)CCc1ccccc1", "note": "(centres undefined)", "AC50": "8.91 µM (active)"}
{"smiles": "CCCC(=O)Nc1ccc(OCC(O)CNC(C)C)c(C(C)=O)c1", "note": "(centres undefined)", "outcome": "inactive"}
{"smiles": "CNS(=O)(=O)CCc1ccc2[nH]cc(C3CCN(C)CC3)c2c1", "outcome": "inactive"}
{"smiles": "CC(=O)N(O)CCCCCNC(=O)CCC(=O)N(O)CCCCCNC(=O)CCC(=O)N(O)CCCCCN", "outcome": "inactive"}
{"smiles": "CNCCc1ccccn1", "outcome": "inactive"}
{"smiles": "c1cnc2cc3c(cc2n1)C1CNCC3C1", "outcome": "inactive"}
{"smiles": "O=C1CCc2cc(OCCCCc3nnnn3C3CCCCC3)ccc2N1", "outcome": "inactive"}
{"smiles": "O=C1OCCN1/N=C/c1ccc([N+](=O)[O-])o1", "outcome": "inactive"}
{"smiles": "CO[C@H]1C=CO[C@@]2(C)Oc3c(C)c(O)c4c(O)c(c(/C=N/N5CCN(C)CC5)c(O)c4c3C2=O)NC(=O)/C(C)=C\\C=C[C@H](C)[C@H](O)[C@@H](C)[C@@H](O)[C@@H](C)[C@H](OC(C)=O)[C@@H]1C", "outcome": "inactive"}
{"smiles": "CO/N=C(\\C(=O)N[C@@H]1C(=O)N2C(C(=O)O)=C(CSc3nc(=O)c(O)nn3C)CS[C@H]12)c1csc(N)n1", "outcome": "inactive"}
{"smiles": "O=NN(CCCl)C(=O)NC1CCCCC1", "outcome": "inactive"}
{"smiles": "CCN(CC)CCNC(=O)c1c(C)[nH]c(/C=C2\\C(=O)Nc3ccc(F)cc32)c1C", "AC50": "3.16 µM (active)"}
{"smiles": "CCCCC1=NC2(CCCC2)C(=O)N1Cc1ccc(-c2ccccc2-c2nn[nH]n2)cc1", "outcome": "inactive"}
{"smiles": "Clc1ccc2c(c1)C(N1CCNCC1)=Nc1ccccc1O2", "AC50": "12.6 µM (active)"}
{"smiles": "O=C1c2c(O)ccc(O)c2C(=O)c2c(NCCNCCO)ccc(NCCNCCO)c21", "AC50": "5.01 µM (active)"}
{"smiles": "C[C@@H]1C[C@H]2[C@@H]3CCC4=CC(=O)C=C[C@]4(C)[C@@]3(F)[C@@H](O)C[C@]2(C)[C@@]1(O)C(=O)CO", "outcome": "inactive"}
{"smiles": "O=C(O)CCNC(=O)c1ccc(N=Nc2ccc(O)c(C(=O)O)c2)cc1", "outcome": "inactive"}
{"smiles": "O[C@@H](c1cc(C(F)(F)F)nc2c(C(F)(F)F)cccc12)[C@H]1CCCCN1", "AC50": "5.62 µM (active)"}
{"smiles": "CNCC[C@@H](Oc1ccccc1C)c1ccccc1", "AC50": "17.8 µM (active)"}
{"smiles": "CN1C(=O)CC(C)(c2ccccc2)C1=O", "note": "(centres undefined)", "outcome": "inactive"}
{"smiles": "O=C1CCC(N2C(=O)c3ccccc3C2=O)C(=O)N1", "note": "(centres undefined)", "outcome": "inactive"}
{"smiles": "COc1cc2nc(N3CCN(C(=O)C4CCCO4)CC3)nc(N)c2cc1OC", "note": "(centres undefined)", "outcome": "inactive"}
{"smiles": "C[C@@H](O)[C@H]1C(=O)N2C(C(=O)O)=C(S[C@@H]3CN[C@H](CNS(N)(=O)=O)C3)[C@H](C)[C@H]12", "outcome": "inactive"}
{"smiles": "O[C@@H]1CO[C@H]2[C@@H]1OC[C@@H]2O", "outcome": "inactive"}
{"smiles": "CN1CCN(C2=Nc3ccccc3Oc3ccc(Cl)cc32)CC1", "outcome": "inactive"}
{"smiles": "Cc1nc(-c2ccc(OCC(C)C)c(C#N)c2)sc1C(=O)O", "outcome": "inactive"}
{"smiles": "CN(C)CCOC(C)(c1ccccc1)c1ccccn1", "note": "(centres undefined)", "outcome": "inactive"}
{"smiles": "CC(C)C(=O)Nc1ccc([N+](=O)[O-])c(C(F)(F)F)c1", "outcome": "inactive"}
{"smiles": "Cc1cccc(Nc2ccccc2C(=O)O)c1C", "outcome": "inactive"}
{"smiles": "NC(=O)NO", "outcome": "inactive"}
{"smiles": "CC(C)c1nc(CN(C)C(=O)N[C@H](C(=O)N[C@@H](Cc2ccccc2)C[C@H](O)[C@H](Cc2ccccc2)NC(=O)OCc2cncs2)C(C)C)cs1", "outcome": "inactive"}
{"smiles": "COC(=O)C(c1ccccc1Cl)N1CCc2sccc2C1", "note": "(centres undefined)", "outcome": "inactive"}
{"smiles": "N=C(N)c1ccc(OCCCCCOc2ccc(C(=N)N)cc2)cc1", "outcome": "inactive"}
